# Experimental data from PubChem BioAssay (NCI).
# Compounds without any hit were thinned out: in the full panel of roughly 79,000, 15% have a hit. Values without a mark were called inactive. No stated cut-off is given here; in the data, active means growth inhibition above about 70%; inactive means the rest.
# Experiment: NCI Yeast Anticancer Drug Screen. Data for the bub3 strain (AID 167)
# Conditions: S. cerevisiae bub3 mutant strain, at 1.2 µM, hits give high values
# Procedure, shortened: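 Growth of a checkpoint-deficient yeast mutant is measured after compound exposure. Values represent inhibition relative to vehicle.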
row,SMILES,growth inhibition [%]
1,CC(CN(C)C)C(=O)/C=C/c1ccc(Cl)c(Cl)c1 (stereo unspecified),3
2,CCCCCCNCCCNc1c2cc(OC)ccc2nc2cccc([N+](=O)[O-])c12,-6
3,NC(=S)N1N=C2c3ccccc3CC[C@H]2[C@@H]1c1ccc(Cl)cc1,-12
4,C/C(=N/NC(=S)Nc1ccccc1C)c1ccccn1,-7
5,O=C1/C(=C/c2ccc(Cl)c(Cl)c2)CNC/C1=C\c1ccc(Cl)c(Cl)c1,-8
6,CC(C)OP(=O)(OC(C)C)C(=NCCO)NNc1ccc([N+](=O)[O-])cc1,-15
7,N#CCC(=O)N/N=C(\c1ccccc1)C(c1ccccc1)C1(O)C(=O)Nc2c(Cl)ccc(Cl)c21 (stereo unspecified),2
8,CC(C)(CN1CCCCC1)C(=O)CC(SCCS(=O)(=O)O)c1ccccc1 (stereo unspecified),-1
9,COC1=CCC23C(=O)C=CC(=O)C2(C1)C(=O)c1ccccc1C3=O (stereo unspecified),-30
10,CCCCN(CCCC)c1ccc(N=Nc2ccc(S(=O)(=O)O)cc2)cc1,34
11,c1ccc2nc3c(nc2c1)sc1ccccc13,0
12,O=C1c2ccccc2-c2ccc(N=Cc3ccccc3)cc21,-6
13,CNC(=S)N/N=C(/C)CCC/C(C)=N/NC(=S)NC,43
14,Nc1ccc(/C=C/c2ccc3cccnc3c2)cc1,5
15,COc1ccc2c3c1OC(C)C31CC(=O)CCC1CC2 (stereo unspecified),-5
16,CCOC(=O)Nc1ccc(C)c(NC(=O)OCC)c1,2
17,CCN(CC)CCNc1ccc2nc(C)n3c4ccc(OC)cc4c(=O)c1c23,11
18,C[N+](C)([O-])CCCNc1c2ccccc2nc2cccc([N+](=O)[O-])c12,-25

row,SMILES,growth inhibition [%]
1,O=C(c1cc(=O)c2ccc(O)cc2o1)c1ccc(Cl)cc1Cl,-16
2,CCCNC(=O)OCc1c(COC(=O)NCCC)c(-c2ccc(Cl)c(Cl)c2)n2c1CCC2,-53
3,O=C(Cc1ccccc1)NN1C(=O)C(Cl)C1c1cc(Br)cc(Br)c1O (stereo unspecified),-8
4,CCOC(=O)C(Cc1c2ccccc2cc2ccccc12)(NC(C)=O)C(=O)OCC,-2
5,O=[N+]([O-])/C=C/c1cc2ccc3ccccc3c2[nH]1,12
6,Fc1ccc(Nc2ccc3ccccc3c2)cc1,0
7,O=S1(=O)CCC2=CC(C(F)(F)F)=CC(C(F)(F)F)=CN21,26
8,O=C(Cc1ccccc1)NNc1nc(NNC(=O)c2ccncc2)nc(Nc2ccc([N+](=O)[O-])cc2)n1,-2
9,CCCCS/C(=C(/C#N)C(N)=O)c1cc2c([nH]1)CCCC2,-37
10,O=C(O)c1ccccc1C(=O)OC1CCc2ccccc2C1 (stereo unspecified),-9
11,CCOC(=O)/C(=C\c1cccc(C)c1)C(C)=O,1
12,NC(=S)N/N=C1\c2ccccc2CCC1CCC1(O)CCc2ccccc2C1=O (stereo unspecified),20
13,Cc1cccc2c(Cl)c3cccc(C)c3nc12,-8
14,CC(C)OC(=O)NNc1c(Cl)cc(Cl)cc1Cl,26
15,Nc1ccc2c(c1)C(=O)c1c(F)cccc1-2,-11
16,N#CSCC1COc2ccccc2O1 (stereo unspecified),-33
17,Cc1ccc(S(=O)(=O)NC(=O)C2C(=O)CC3(CCCCC3)CC2=O)cc1,-5
18,CC1=NN(C(=O)c2ccccc2O)C(=O)/C1=C/c1ccco1,40
